HT1080-NT tox: kills 2HG-producing HT-1080-NT fibrosarcoma cells | HT-1080-NT fibrosarcoma viability, CellTiter-Glo ATP luminescence, 48 h | Potency, µM (doses to about 46.1 µM), hits mostly cytotoxic | 360,000 compounds, 1.6% hits | AID 686970;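 also: NT is the 2HG producing partner of a matched IDH1 knockdown line; nearly all actives have a fitted effect of over 55% in size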
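Viability of the 2HG-overproducing fibrosarcoma line after 48 hours of compound exposure at 37 degrees C was determined by luminescence with CellTiter-Glo, and concentration-effect curves were then fitted and categorized.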
IL-1B inflam inh: inhibitors of inflammasome signaling (IL-1 beta secretion) | THP-1 LPS/ATP IL-1B secretion, AlphaLISA, 16 h; stronger effect = lower value | activity change, % at 57.5 µM | 360,000 compounds, 4.7% hits; in the data active = activity change below about -50%; inconclusive = mostly about -30% to -49%
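THP-1 cells pretreated 1 hr with compounds (up to 57.5 uM final), then stimulated with LPS (250 ng/mL final) plus ATP (1.25 mM final); secreted IL-1B measured by AlphaLISA after 16 hr, decreased signal indicating inhibition.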
HT1080 IDH1KD tx: HT-1080 IDH1 knockdown cell toxicity (counter line); HT-1080 IDH1 knockdown viability, ATP luminescence, 48 h; Potency, µM (titrated, usually from 46.1 µM), hits mostly cytotoxic; 360,000 compounds, 2% hits; AID 686971
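Luminescent ATP read-out (CellTiter-Glo, 10 min at room temperature) after 48 h compound exposure at 37 °C gave viability of IDH1-knockdown HT-1080 cells. Activity was normalised to DMSO and cell-free wells, then fitted as concentration-response curves.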
DT40 TDP1 no CPT: qHTS for Inhibitors of human tyrosyl-DNA phosphodiesterase 1 (TDP1): qHTS in cells in absence of CPT. DT40 Tdp1-/- hTDP1 cells, no CPT, ATP luminescence, 48 h. AID 686978, 2013. Potency, µM (highest dose often 46.2 µM), usual class: inhibitors. 420,000 compounds, 15% hits; also: nearly all actives have a fitted effect of over 55% in size
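Luminescent ATP content (CellTiter-Glo) served as the growth readout. Knockout chicken DT40 cells expressing human TDP1 were exposed to compounds without camptothecin for a minimum 48 hr at 37 °C.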
DT40 TDP1 CPT: DT40-hTDP1 cell growth loss with CPT; chicken DT40 Tdp1-/-;hTDP1 cells + 20 nM CPT, ATP luminescence, 48 h; AID 686979; Potency, µM (highest dose often 46.2 µM), usual class: inhibitors; 420,000 compounds, 12% hits; also: nearly all actives have a fitted effect of over 55% in size
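Cell growth measured by CellTiter-Glo luminescence after a minimum 48 h, 37 C compound exposure with 20 nM CPT in Tdp1-knockout DT40 cells stably expressing hTDP1, seeded 400/well; qHTS titration format.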
Of the large screens only hits and unclear results are named; the others gave an inactive call. This is a sample that favours compounds with a hit; in the whole collection about 19% have one here. Unless noted, calls follow the shape of the dose curve; as a rule, active = well fitted curve in the direction sought with a large enough effect; inconclusive = small, poorly fitted or top-dose-only effect, or another doubt; inactive = no such curve, though single readings can be large; an effect the other way counts as inactive or inconclusive.

O=C(CSc1nc(C2CCCCC2)n(-c2ccccc2)n1)NCC(F)(F)F	DT40 TDP1 no CPT inconclusive
COc1ccc(NS(=O)(=O)c2ccc3nc(COc4ccc5ccccc5c4)[nH]c3c2)cc1	HT1080-NT tox inconclusive, IL-1B inflam inh -67.3, HT1080 IDH1KD tx inconclusive, DT40 TDP1 no CPT inconclusive, DT40 TDP1 CPT 18.4µM
O=C(c1cccnc1)N1CCN(c2c(Cl)cccc2[N+](=O)[O-])CC1	DT40 TDP1 no CPT 8.2µM
COc1cc2c(=O)n(CC3CCCO3)c(=O)n(CC(=O)Nc3ccc(F)cc3F)c2cc1OC (centres undefined)	none
C[C@]12c3[nH]c4cc(-c5ccco5)ccc4c3CCN1C(=O)[C@@H](CC(=O)NCCN1CCOCC1)C[C@@H]2C(=O)N1CCCCC1	DT40 TDP1 no CPT inconclusive
O=C(Nc1cccc([N+](=O)[O-])c1)C12CC3CC(C1)CC(n1cnc([N+](=O)[O-])n1)(C3)C2	DT40 TDP1 no CPT inconclusive, DT40 TDP1 CPT 26µM
CN1CCN(CC(O)COC(c2ccccc2)c2ccccc2)CC1 (centres undefined)	none
C/C(=N\OCC(=O)N/N=C/c1ccccc1O)c1cccs1	HT1080-NT tox inconclusive, HT1080 IDH1KD tx inconclusive, DT40 TDP1 no CPT 4.61µM, DT40 TDP1 CPT 4.11µM
CC(=O)c1sc2nsc(SCCN3CCCC3)c2c1N	IL-1B inflam inh -93, DT40 TDP1 no CPT inconclusive, DT40 TDP1 CPT 26µM
CN(C)c1ccc(C(CN)c2c[nH]c3ccccc23)cc1 (centres undefined)	DT40 TDP1 no CPT 21µM, DT40 TDP1 CPT 18µM
Cc1cc2oc3c(c(=O)c2cc1C)C(c1ccc(C(C)C)cc1)N(CCCN1CCOCC1)C3=O (centres undefined)	DT40 TDP1 no CPT inconclusive, DT40 TDP1 CPT 21µM
O=C(CC1C(=O)NC2CCCCC2N1C(=O)c1ccc([N+](=O)[O-])cc1)Nc1ccccc1 (centres undefined)	DT40 TDP1 no CPT 16µM, DT40 TDP1 CPT inconclusive
O=C(CN1CCOCC1)Nc1ncc(Cc2cccc(Cl)c2Cl)s1	none
Cc1cc(NS(=O)(=O)c2cn(C)c(C)n2)ccc1Br	DT40 TDP1 CPT inconclusive (no result: HT1080-NT tox, IL-1B inflam inh, HT1080 IDH1KD tx)
O=C1C2CCCCC2C(=O)N1c1ccc(NC2CCN(Cc3ccccc3)CC2)c([N+](=O)[O-])c1 (centres undefined)	DT40 TDP1 no CPT inconclusive, DT40 TDP1 CPT inconclusive
COc1cc(CCC(=O)NCc2ccc3c(c2)CCN3C(=O)c2ccccc2)cc(OC)c1OC	none (no result: HT1080-NT tox, IL-1B inflam inh, HT1080 IDH1KD tx)
C#CCNC(=O)C1=C[C@@H](c2ccc(Br)cc2)[C@H](CCCO)[C@@H](OCC)O1	DT40 TDP1 no CPT 14.6µM, DT40 TDP1 CPT 14.6µM
Cc1cccc(-c2noc(CN(C(=O)COc3ccc(C(C)C)cc3)C(C)C)n2)c1	DT40 TDP1 no CPT 16µM, DT40 TDP1 CPT inconclusive (no result: HT1080-NT tox, IL-1B inflam inh, HT1080 IDH1KD tx)
CCn1c(SCC(=O)Nc2cc(C)on2)nc2sc3c(c2c1=O)CCCC3	HT1080-NT tox 10µM, HT1080 IDH1KD tx inconclusive, DT40 TDP1 no CPT 6.5µM, DT40 TDP1 CPT inconclusive
Cc1ccc(NC(=O)N2CC3CCCN3c3ccccc32)cc1Cl (centres undefined)	DT40 TDP1 no CPT 16µM, DT40 TDP1 CPT inconclusive (no result: HT1080-NT tox, IL-1B inflam inh, HT1080 IDH1KD tx)
COCCNc1oc(/C=C/c2ccc(F)cc2)nc1C#N	none (no result: HT1080-NT tox, IL-1B inflam inh, HT1080 IDH1KD tx)
O=[N+]([O-])c1ccc(NN=Cc2cc(Br)ccc2O)nc1	HT1080-NT tox 7.31µM, HT1080 IDH1KD tx 4.61µM, DT40 TDP1 no CPT 1.3µM, DT40 TDP1 CPT 2.59µM
COc1cccc(C(=O)Nc2c(F)c(F)c(F)c(F)c2F)c1	none
COC(=O)[C@@]1(Cc2ccc(F)cc2)[C@H]2c3cc(C(=O)N(C)C)n(CCc4ccc(OC)c(Br)c4)c3C[C@H]2CN1C(=O)c1ccccc1	DT40 TDP1 no CPT 9.2µM, DT40 TDP1 CPT 10µM
CC(=O)NC(c1cccc(F)c1)c1nc(-c2ccccc2)cs1 (centres undefined)	DT40 TDP1 CPT inconclusive
CC[C@H](C)[C@H]1CNC(=O)C(=O)N1CC1CCN(CCCc2ccc(OC)c(OC)c2)CC1	none
CC(C)C(=O)NC(=S)Nc1ccc(S(=O)(=O)N(C)Cc2ccccc2)cc1	HT1080-NT tox inconclusive, HT1080 IDH1KD tx 20.6µM, DT40 TDP1 no CPT 18.4µM, DT40 TDP1 CPT inconclusive
Cc1ccc(-c2[nH][nH]c(=O)c(=O)c2N=Nc2ccccc2)cc1	DT40 TDP1 CPT inconclusive
COc1cccc2cc(C(=O)C3=C(O)C(=O)N(CCN(C)C)C3c3ccc(Cl)cc3)oc12 (centres undefined)	none (no result: IL-1B inflam inh)
O=C(C1CC1)N1CCc2cc(S(=O)(=O)NCCC3=CCCCC3)ccc21	DT40 TDP1 CPT inconclusive
